Screening results: PubChem, several laboratories
Sampled rows, rich in hits. Any-hit rate of the full collection: about 3.4%.
HIF-2a block: blocks HIF-2a reporter activity | inhibition, % at 18.8 µM | AID 624352 | actives 0.72% (n = 360,000) | 786-0 RCC cells HIF-2a reporter, luciferase luminescence, overnight;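 active means inhibition of the luminescence signal of 40% or more relative to plate controls, in a single-dose primary screen at 18.75 µM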
TROY NFkB inh: TROY signaling inhibition | Q293 LMP1-TROYcd NF-kB luciferase reporter, 4 h | AID 1347056 | actives 0.98% (n = 360,000) | inhibition, % at 10 µM;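 active means compounds whose plate-normalised and pattern-corrected inhibition of the luciferase reporter signal at the single screening dose is 50% or more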
TWEAK Fn14 block: inhibitors of TWEAK-Fn14 interaction signaling | TWEAK-stimulated Fn14 reporter cells, luciferase luminescence, 8 h | inhibition, % at 10 µM | actives 2% (n = 360,000); in the data active means inhibition above about 50%
MITF TRPM1 inh: reduces MITF-dependent TRPM1 promoter luciferase signal. inhibition, % at 12.5 µM. actives 0.83% (n = 330,000). SK-MEL-5 TRPM1 promoter luciferase, 24 h;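 active means mean inhibition across replicates of 60% or more, whatever share of single replicates reaches that level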
LMP1 NFkB inh: inhibitors of Epstein-Barr LMP1-induced NF-kappaB reporter. actives 0.69% (n = 350,000). inhibition, % at 12.5 µM. LMP1-induced NF-kappaB luciferase reporter cells, luminescence; in the data active means inhibition above about 41%;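 further: 0% = neutral control wells and 100% = reference inhibitor control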
Shn3 inh set2: Schnurri-3 reporter inhibition in Clone20 osteoblasts. AID 588674. actives 0.52% (n = 360,000). inhibition, % at 12.5 µM. Clone20 osteoblast Shn3 3'UTR firefly luciferase, 24 h;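 active means mean inhibition of at least 75% with every replicate also reaching 75%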;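 further: 0% = median of neutral control wells and 100% = pilot-screen positive control compound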
Mdm2-MdmX confirm: confirmation of inhibitors of human Mdm2/MdmX interaction, set 2; shares compounds with HIF-2a block; SaOS-2 split-luciferase Mdm2/MdmX complementation, luminescence; inhibition, % at 8 µM; actives 99% (n = 740);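 active means mean inhibition of the luminescence signal across two replicates at or above 26 percent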
HIF-2a inh conf: confirmation of HIF-2a inhibitors; shares compounds with HIF-2a block; actives 56% (n = 1,800); 786-0 RCC cells, HIF-2a luciferase reporter luminescence, overnight; inhibition, % at 18.8 µM;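 active means mean inhibition across four replicates of at least 40 percent at the single tested concentration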
HIF-1a cs: HIF-1a inhibition counter-screen for HIF-2a hits; shares compounds with HIF-2a block; MiaPaCa-2 HIF-1a luciferase reporter, desferoxamine, overnight; inhibition, % at 18.8 µM; actives 72% (n = 1,800); AID 651589;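 active means mean inhibition of the reporter signal across four replicates at the single tested dose of 50% or more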
The depositor's hits bear a star; / = no result shown.

SMILES	HIF-2a block	TROY NFkB inh	TWEAK Fn14 block	MITF TRPM1 inh	LMP1 NFkB inh	Shn3 inh set2	HIF-2a inh conf	HIF-1a cs	others
CCOC(=O)C(CC)(CC)C(=O)/C=C/c1ccc(Br)cc1	58*	-9	39	15	-13	31	26	106*
Cc1ccc(CCNC(=O)C2CCN(S(=O)(=O)c3ccc4c(c3)NC(=O)CO4)CC2)cc1	2	-2	-9	-1	2	-1	/	/
COc1cccc(C(C)(O)c2nc(-c3ccc(F)c(Cl)c3)cs2)c1 (stereo not drawn)	11	29	25	/	/	-1	/	/
O=C1c2ccccc2S(=O)(=O)N1Cc1nc2ccccc2s1	67*	79*	103*	70*	76*	39	76*	75*
O=[N+]([O-])c1ccc(Sc2ccncn2)c([N+](=O)[O-])c1	70*	41	77*	/	26	58	61*	104*
O=C(Cn1ncc(Cl)c(Cl)c1=O)c1ccc(Cl)cc1	96*	13	83*	80*	-78	70	-7	106*
O=C(NCc1ccccc1)C(=O)Nc1cccc(C(=O)O)c1	58*	-27	9	63*	67*	30	71*	-38
Cc1cn(-c2cc(C(=O)Nc3ccc(C)c(NC(=O)N4CCNC4=O)c3)cc(C(F)(F)F)c2)cn1	9	7	-19	1	14	4	/	/
COc1ccc(C(=O)/C=C/C(=O)N(CC(=O)NC2CCCCC2)Cc2ccc(F)cc2)c(O)c1	64*	89*	85*	99*	25	14	58*	105*
COc1ccc(CN(CCC(c2ccccc2)c2ccc(OC(C)C)cc2)C(=O)CCl)cc1OC (stereo not drawn)	96*	16	35	106*	1	0	/	/	Mdm2-MdmX confirm=103*
CCN1CCCC1CNC(=O)C1CCN(Cc2nc(-c3cccc(Br)c3)oc2C)CC1 (stereo not drawn)	66*	-3	-76	59	-16	-12	19	104*
Cc1ccc2cccc(OC(=O)c3c(F)cccc3Cl)c2n1	-8	-8	-4	/	/	-10	/	/
COc1cc(SC)ccc1C(=O)Nc1nc2ccccc2[nH]1	96*	84*	100*	97*	96*	96*	99*	107*
COc1cccc(NC(=O)c2cc3c(=O)n4ccccc4nc3n(CC(C)C)c2=N)c1	-10	-23	-19	60	-17	5	/	/	Mdm2-MdmX confirm=36*
CN(c1ccccc1)S(=O)(=O)c1ccc(NC(=O)c2nc(S(C)(=O)=O)ncc2Cl)cc1	65*	71*	93*	100*	-3	99*	99*	94*	Mdm2-MdmX confirm=103*
C/C(=N\NC(=O)c1nnn(-c2nonc2N)c1CN(C)c1ccccc1)c1ccc(O)cc1	8	-19	-30	2	34	18	/	/
O=C(O)CN1C(=O)/C(=C\c2cc(Br)ccc2OCc2ccccc2Cl)SC1=S	-22	50	-20	10	-11	-6	/	/
COc1ccc(CCC(=O)N/N=C\c2cccs2)cc1	2	-26	-4	-2	-4	11	/	/
COc1cc(/C=C(/C(=O)c2cccs2)c2nc3ccccc3[nH]2)ccc1O	68*	-59	16	46	-17	-89	9	104*
CC1O[C@@H](OC2C(O)C(O)C(CO)O[C@H]2OC2C[C@]3(C)C(CC(O)C4[C@@H]([C@]5(C)CC[C@@H](C(C)(C)O)O5)CC[C@]43C)[C@@]3(C)CCC(O)C(C)(C)C23)C(O)C(O)C1O (stereo partly drawn)	13	4	-4	2	4	-9	/	/
Cc1cc(N2CCN(C)CC2)ccc1NC(=O)c1c2c(nc3ccccc13)CCN(Cc1ccccc1)C2	27	-85	12	87*	77*	39	/	/	Mdm2-MdmX confirm=102*
Cc1ccccc1Oc1cc(-n2ncc(Cl)c(Cl)c2=O)ncn1	98*	90*	107*	94*	93*	96*	100*	106*
CC(=O)Nc1ccc(NC(=O)c2c([N+](=O)[O-])c(C(C)(C)C)nn2C)cc1	60*	0	8	11	0	9	67*	36
O=C(O)CC(NC(=O)CCc1ccccc1)c1ccc(Cl)cc1 (stereo not drawn)	0	2	1	-1	1	8	/	/
CC(=O)C1=CCC(c2ccccc2)N(S(=O)(=O)c2cccc(C)c2)C1 (stereo not drawn)	-1	28	5	/	/	6	/	/
SMILES	HIF-2a block	TROY NFkB inh	TWEAK Fn14 block	MITF TRPM1 inh	LMP1 NFkB inh	Shn3 inh set2	HIF-2a inh conf	HIF-1a cs	others
COCCNC(=O)Cn1nc(-c2ccc(Cl)cc2)c2ccccc2c1=O	14	-14	-3	0	-3	-116	/	/
Clc1nnc(NC2CCCCC2)c(Cl)c1Cl	5	1	-25	/	6	6	/	/
COc1ccc(C(CNC(=O)CNC(=O)c2cccc(F)c2)N2CCOCC2)cc1 (stereo not drawn)	-5	-21	-28	/	28	48	/	/
CC(C)[C@H](NC(=O)OC(C)(C)C)c1nnc(S(=O)(=O)Cc2c(F)cccc2Cl)o1	40*	41	42	99*	30	95*	34	8
CSc1c(C#N)c(N)nc2sc(C(=O)c3ccccc3)c(N)c12	0	6	-5	-6	5	-32	/	/
COc1ccc(S(=O)(=O)N2CCC3CC2c2cc(-c4ccc5c(c4)OCO5)ccc23)cc1 (stereo not drawn)	12	4	-3	/	/	19	/	/
O=C(COC(=O)c1cc(Br)ccc1O)Nc1ccc2c(c1)OCO2	-30	-2	-30	-16	-7	-7	/	/
Cc1nc2cc(-c3ccc(Cl)cc3)nn2c(C)c1CCC(=O)NCc1ccco1	81*	7	45	40	6	59	87*	48
NS(=O)(=O)c1ccc(N/N=C2/CCCCC2C2CCCCC2)c([N+](=O)[O-])c1 (stereo not drawn)	55*	-22	-5	2	-2	66	2	104*
Cc1cc(C)c(NC(=O)CS(=O)CC(=O)NCCN2CCCCCC2)c(C)c1 (stereo not drawn)	10	14	13	-6	2	-11	/	/
O=c1cccc2c1c1cc[nH]c3ccc(=O)n2c31	36	41	54*	29	16	-27	/	/	Mdm2-MdmX confirm=93*
O=C(Nc1ccc2c(c1)OCCO2)c1c[nH]c(=O)n(-c2ccc(F)c(Cl)c2)c1=O	17	16	11	5	0	-32	/	/
COc1cc(OC)cc(-c2cc3nc(C)c(CCC(=O)Nc4nc(C)cs4)c(C)n3n2)c1	43*	25	17	/	6	52	55*	45
